# Only some compounds are listed: those with a hit (about 2.2% of all), similar ones and a draw of the others.
# FAS TE block = FAS thioesterase domain inhibitors, primary screen, biochemical, fluorescence intensity, uHTS. Fatty acid synthase (Homo sapiens), P49327. recombinant FAS-TE, OMFH fluorogenic substrate, fluorescence endpoint. inhibition, % at 15 µM. 360,000 tested, 0.67% active. AID 602261, 2012;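 active means compounds whose normalised, plate-corrected inhibition of enzyme fluorescence in the single-dose primary screen is 50% or more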
# PLCg1 inh = PLC-gamma1 enzyme inhibitors, primary screen, biochemical, fluorescence, purified enzyme | 1-phosphatidylinositol 4,5-bisphosphate phosphodiesterase gamma-1 (Homo sapiens), P19174 | fluorogenic substrate | inhibition, % at 12.2 µM | 370,000 tested, 0.84% active | AID 720700, 2013; in the data active means inhibition above about 9.5%
# Cardio protect = cardioprotection against H2O2-induced cell death, primary screen, uHTS, H9c2 cells, ATPLite luminescence; 360,000 tested, 0.63% active; H9c2 cardiomyocytes, H2O2 injury protection, 2 h; protection from H2O2 cell death, % at 20 µM;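 active means compounds giving at least 50% protection of heart cells from peroxide-induced death in the single-dose screen, raw or plate-pattern-corrected value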
# PLC-beta3 inh = human PLC-beta3 inhibitors, primary screen, biochemical, fluorescence; 1-phosphatidylinositol 4,5-bisphosphate phosphodiesterase beta-3 (Homo sapiens), Q01970; Purified PLC-beta3, fluorogenic substrate; inhibition, % at 12.2 µM; 370,000 tested, 0.18% active; AID 720704, 2013; in the data active means inhibition above about 11%
# FAS-TE conf = FAS thioesterase domain inhibitors, confirmation, biochemical, fluorescence intensity, single concentration | shares compounds with FAS TE block | recombinant FAS-TE, OMFH fluorogenic substrate | inhibition, % at 15 µM | 2,300 tested, 45% active;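 active means compounds inhibiting the enzyme by at least 50% at 15 µM in any one of the replicates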
# A number is an active result; 0 = inactive; - = no result shown.
SMILES,FAS TE block,PLCg1 inh,Cardio protect,PLC-beta3 inh,FAS-TE conf
COc1cc2c(cc1NC(=O)C(C)N1CCN(S(=O)(=O)c3ccccc3[N+](=O)[O-])CC1)oc1ccccc12 (stereo unspecified),54,0,0,0,0
COc1ccc(CN(CCC(c2ccccc2)c2ccc(OC(C)C)cc2)C(=O)CCl)cc1OC (stereo unspecified),52,0,0,0,0
CN1C(=O)c2cc(NC(=O)Nc3ccccc3)ccc2OC[C@H]2O[C@@H](CC(=O)Nc3cc(F)ccc3F)CC[C@@H]21,-,0,-,0,-
COc1ccc([N+](=O)[O-])cc1/C=N/NC(=O)CNC(=O)C(c1ccccc1)c1ccccc1,0,0,0,0,-
CCOC(=O)c1c(NC(=O)CSc2nc3cccnc3n2C)sc(C(C)=O)c1C,80,-,0,-,0
COc1ccc(-c2csc(NC(=O)COc3ccc(N(C)S(=O)(=O)c4ccc(C)cc4)cc3)n2)cc1,53,0,0,0,0
Fc1cccc(-c2cc3nc4c(c(N5CCC6(CC5)OCCO6)n3n2)CCCC4)c1,55,0,0,0,0
CCc1ccc([C@@H]2CC(=O)[C@@H]3CN(S(=O)(=O)c4ccccc4)[C@H](c4ccc(OC)cc4)C[C@@H]3N2S(=O)(=O)c2ccc(C)cc2)cc1,0,0,0,0,-
CCC(C)N(C(=O)CSc1nnc(-c2cc(OC)c(OC)c(OC)c2)o1)C(C)CC (stereo unspecified),-,0,-,0,-
Cc1cc(=O)c2c(ccc3c(=O)cc(C)[nH]c32)[nH]1,-,0,-,0,-
CCOc1ccc2nc(N/C(N)=N/S(=O)(=O)c3ccc(C)cc3)nc(C)c2c1,0,0,0,0,-
COC(=O)c1cc2c(c3c4ccccc4n(S(=O)(=O)c4cccc(C)c4)c13)C(=O)N(Cc1ccccc1OC)C2,-,0,-,0,-
COc1cccc(/C=N/NC(=O)C[n+]2ccccc2)c1O,0,0,0,0,-
Cc1ccc([N+](=O)[O-])cc1NC(=O)CCCOc1ccccc1,67.7,0,0,0,32.1
C[C@H](CO)N1C[C@H](C)[C@@H](CN(C)C(=O)NC2CCCCC2)Oc2c(NC(=O)Nc3ccccc3)cccc2C1=O,66,0,0,0,77
Cc1ccc(SCc2ccc(C(=O)Nc3cccc([N+](=O)[O-])c3C)cc2)cc1,51,0,0,0,0
CCCCCOC(=O)C1=C(C)NC(=O)NC1c1ccc([N+](=O)[O-])cc1 (stereo unspecified),58,0,0,0,57
COc1ccc(C2C(C(=O)N3CCN(c4ccccc4C)CC3)CC(=O)N2c2ccc(OC)cc2)cc1 (stereo unspecified),-,0,-,0,-
O=C(Nc1ccccc1)c1nc[nH]c1C(=O)NCCCNC(=O)c1[nH]cnc1C(=O)Nc1ccccc1,0,0,0,0,-
O=C(c1ccoc1)N1CCC2(CC1)Oc1ccc(F)cc1C(=O)C21CC(c2ccc(Cl)cc2)=NO1 (stereo unspecified),74,0,0,0,0
CCN1CCCCC(NC(=O)c2ccc(F)c(F)c2)C1=O (stereo unspecified),-,0,-,0,-
COC(=O)[C@]12C[C@H](CC(=O)NCCC(C)C)C(=O)N(Cc3ccccc3)C1=C[C@H](COCc1ccccc1)O[C@@H]2C,-,0,-,0,-
Cc1nn(C)cc1C(C(=O)NC1CCCCC1)N(C(=O)Cc1cccs1)c1ccc(C(C)C)cc1 (stereo unspecified),61,0,0,0,59
OC(c1ccccc1)(c1ccccc1)C1CCN(CCCOc2ccncc2)CC1,-,0,-,0,-
N#Cc1cc(Oc2ccc(Cl)cc2)c(N2CCOCC2)cc1C#N,67,0,0,0,30
SMILES,FAS TE block,PLCg1 inh,Cardio protect,PLC-beta3 inh,FAS-TE conf
Cc1ccc(NS(=O)(=O)c2ccc(C)c(C(=O)Nc3ccc(S(=O)(=O)Nc4onc(C)c4C)cc3)c2)cc1,0,0,0,0,-
COc1ccc(C2=C(C=Nc3c(C)n(C)n(-c4ccccc4)c3=O)C(c3ccccc3C)c3ccccc3O2)cc1OC (stereo unspecified),84,0,0,0,0
CCOC(=O)[C@H]1[C@H]2COc3ccc(Cl)cc3[C@@H]2N2C(=O)c3ccc(Cl)cc3NC(=O)[C@@]12C,59,0,0,0,0
COc1ccc(S(=O)CC(=O)Nc2ccccc2Cl)cc1 (stereo unspecified),0,0,0,0,-
C[C@@H]1CCCCO[C@H](CN(C)C(=O)Nc2ccc3c(c2)OCO3)[C@H](C)CN([C@@H](C)CO)C(=O)c2cc(NS(=O)(=O)c3ccc(Cl)cc3)ccc2O1,59,0,0,0,0
Cc1ccc(N2C(=O)N3[C@H](c4ccc(F)cc4)[C@@H]4C(=O)N(C5CCCCC5)C(=O)[C@@H]4[C@]3(Cc3ccccc3)C2=O)cc1,0,0,0,0,-
O=C(O)c1cccc2cc(-c3ccccc3)oc(=O)c12,0,0,0,0,-
Cc1ccc([N+](=O)[O-])cc1NC(=O)CCc1ccccc1,50.0,0,0,0,51.7
CCOC(=O)Cc1c(C)nc(N)[nH]c1=O,0,0,0,0,-
Cc1ccc(S(=O)(=O)Nc2ccc3c(c2)C(=O)N([C@H](C)CO)C[C@H](C)[C@H](CN(C)C(=O)Nc2cccc4ccccc24)OCCCC[C@@H](C)O3)cc1,61,0,0,0,0
O=C(CCc1ccccc1)Nc1cccc([N+](=O)[O-])c1,0,0,0,0,-
O=C1OCCN1C(=O)[C@H]1[C@H](c2ccc([N+](=O)[O-])cc2)C(c2ccccc2)=NN1c1ccccc1,78,0,0,0,0
COCCSc1ncccc1-c1nc2ccccc2[nH]1,-,0,-,0,-
CC(C)(C)C(=O)N1CCN(c2ccc([N+](=O)[O-])c(-n3nc(-c4ccccc4)c4ccccc4c3=O)c2)CC1,74,0,0,0,0
CC1(C)CC2CC(C)(CN2S(=O)(=O)c2ccc(C(=O)Nc3cc(S(=O)(=O)N4CCOCC4)ccc3Cl)cc2)C1 (stereo unspecified),76,0,0,0,0
COCCCNC(=O)C[C@H]1C[C@@]2(C(=O)OC)C(=C[C@H](C(C)C)O[C@@H]2C2CC2)N(Cc2ccccc2)C1=O,-,0,-,0,-
CCN(Cc1ccccc1)C(=O)COC(=O)c1cc(Cl)nc(Cl)c1,55,0,0,0,66
COC(=O)c1cc(S(=O)(=O)N2CCOCC2)c(Cl)cc1N1CCOCC1,0,0,0,0,-
Cc1ccc(CN2CCc3c(OCc4ccc(F)cc4)cccc3C2=O)cc1,0,0,0,0,-
CC1=C(C(=O)Nc2ccccc2)C(c2ccco2)C(C#N)=C(SCC(=O)Nc2cccc(C)c2C)N1 (stereo unspecified),0,0,0,0,-
COC(=O)c1ccc(Nc2nnc(-c3ccc(C)c(S(=O)(=O)NCC4CCCO4)c3)c3ccccc23)cc1 (stereo unspecified),66.9,0,0,0,0
COC(=O)[C@]12C[C@H](CC(=O)NCCc3ccccc3OC)C(=O)N(Cc3ccc4c(c3)OCO4)C1=C[C@H](COCc1ccccc1)O[C@@H]2C,-,0,-,0,-
Cc1occc1C(=O)Nc1nnc(C(F)(F)F)s1,0,0,0,0,-

# From PubChem
